Screening results as filed in PubChem BioAssay.
Compounds with a hit are over-represented: about 19% of the library has one in this group of screens.
HT1080 IDH1KD tx – toxicity to HT-1080 IDH1 knockdown cells (counter line); HT-1080 IDH1 knockdown viability, ATP luminescence, 48 h; Potency, µM (top dose mostly 46.1 µM), without a hit: top-dose activity, negative = toxicity, actives largely listed as cytotoxic; 360,000 tested, 2% active;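 note: 0% = DMSO wells and -100% = cell-free medium wells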
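HT-1080-IDH1KD cells (IDH1 knocked down), 750/well in RPMI with 5% FBS, treated with compound 48 h at 37 degrees C. Viability by CellTiter-Glo luminescence, normalised to DMSO and no-cell wells; concentration-response curves classed.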
KB-3-1 cytotox – kills parental KB-3-1 adenocarcinoma cells; KB-3-1 viability, CellTiter-Glo ATP luminescence, 72 h; Potency, µM (titrated, usually from 46.1 µM), actives largely listed as cytotoxic; 400,000 tested, 1.4% active; AID 1347075; note: nearly all actives have a fitted effect of over 60% in size
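Cytotoxicity in the drug-sensitive parental line KB-3-1 was scored as loss of CellTiter-Glo luminescence following 72 h incubation with compound. Values come from curve fitting of normalized concentration-response data.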
KB-V1 MDR tox – kills drug-selected multidrug resistant KB-V1 cells; KB-V1 MDR cells viability, CellTiter-Glo, 72 h; Potency, µM (series often up to 46.1 µM), hits mostly cytotoxic; 400,000 tested, 3.4% active; note: nearly all actives have a fitted effect of over 60% in size
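KB-V1 cells (P-gp-expressing MDR subline of KB-3-1) in phenol-red-free DMEM with 10% FBS were exposed to library compounds over a concentration series for 72 h at 37 degrees C. Viability read by CellTiter-Glo luminescence; concentration-effect curves fitted after normalization.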
TDP1 cell CPT – growth inhibition of DT40 Tdp1-/-;hTDP1 cells with camptothecin (screen for TDP1 inhibitors); chicken DT40 Tdp1-/-;hTDP1 cells + 20 nM CPT, ATP luminescence, 48 h; Potency, µM (doses to about 46.2 µM), without a hit: at the highest dose activity change, negative = growth inhibition, most hits filed as inhibitors; 420,000 tested, 12% active; AID 686979; note: nearly all actives have a fitted effect of over 55% in size
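Chicken DT40 Tdp1-/- cells stably complemented with human TDP1 were seeded at 400 cells/well in medium containing 20 nM camptothecin, exposed to pin-transferred compounds, and grown at 37 °C for at least 48 hr. Viability was read as ATP luminescence.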
HT1080NT lethal – kills 2HG-producing HT-1080-NT fibrosarcoma cells. Potency, µM (titrated, usually from 46.1 µM), for inactives: top-dose activity, negative = less viability, hits mostly cytotoxic. HT-1080-NT fibrosarcoma viability, CellTiter-Glo ATP luminescence, 48 h. 360,000 tested, 1.6% active. AID 686970;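 note: NT is the 2HG producing partner of a matched IDH1 knockdown line; 0% = DMSO-treated cells and -100% = media-only wells without cells; nearly all actives have a fitted effect of over 55% in size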
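Luminescent CellTiter-Glo readout after 48 hours of compound exposure at 37 degrees C defined viability of HT-1080-NT cells. Activity was normalized to DMSO wells and cell-free media wells; concentration-response curves were fitted and assigned curve classes.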
DT40 TDP1 no CPT – qHTS for Inhibitors of human tyrosyl-DNA phosphodiesterase 1 (TDP1): qHTS in cells in absence of CPT | 420,000 tested, 15% active | DT40 Tdp1-/- hTDP1 cells, no CPT, ATP luminescence, 48 h | AID 686978, 2013 | Potency, µM (doses to about 46.2 µM), inactives show top-dose activity change, negative = growth inhibition, usual class: inhibitors; note: nearly all actives have a fitted effect of over 55% in size
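A cellular qHTS used chicken DT40 cells lacking endogenous Tdp1 but carrying stably transfected human TDP1. Compounds were applied without camptothecin, and cell growth kinetics were judged by ATP-dependent luminescence after ≥48 hr.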
Numbers without * were called inactive; i = inactive; u = inconclusive; x = no result given. Calls come from the whole dose curve; as a rule, active = well fitted curve in the direction sought with a large enough effect; inconclusive = small, poorly fitted or top-dose-only effect, or another doubt; inactive = no such curve, though single readings can be large; an effect the other way counts as inactive or inconclusive. Unless noted, % is set by controls: 0 for no effect and ±100 for the full control effect; potency is the fitted concentration of half-maximal effect.

SMILES | HT1080 IDH1KD tx | KB-3-1 cytotox | KB-V1 MDR tox | TDP1 cell CPT | HT1080NT lethal | DT40 TDP1 no CPT
CC(=O)NS(=O)(=O)c1ccc(N=c2ssc3c2-c2cc(C)c(C)cc2NC3(C)C)cc1 | u | i | i | -20% | u | u
Cc1sc2nc(CSCC(=O)Nc3c(F)cccc3F)[nH]c(=O)c2c1C | 7% | u | i | 12µM* | 2% | 10µM*
O=C(Cc1ccc(Cl)cc1)NC1CCCN(Cc2ccccc2F)C1 (configuration not stated) | 0% | i | i | -16% | 0% | -5%
COc1cc(O)c(C(C)=O)c(OC)c1 | -1% | i | i | u | 1% | u
O=C1NC(Cc2ccccc2)c2nc3cc(F)c(F)cc3c(=O)n2-c2cc3ccccc3cc21 (configuration not stated) | u | 15µM* | u | 23µM* | u | 18µM*
CCCn1[nH]cc(SC)c(=O)c1=O | 4% | i | u | -1% | -3% | -1%
Cn1c(SCC(=O)NCCc2ccccc2)ncc(C(=O)Nc2ccccc2)c1=O | 1% | i | i | u | -1% | 13µM*
Cc1ccn2c(=O)c(C(=O)NC(C)c3ccccc3)c(O)nc2c1 (configuration not stated) | x | x | x | u | x | 23µM*
Cc1ccc(/C(N)=N/OC(=O)c2cc(-c3ccccc3)nc3ccccc23)cc1 | -4% | i | i | -28% | -4% | u
Cc1nn(Cc2cccc(C(=O)N3CCCC(C)C3)c2)c(C)c1[N+](=O)[O-] (configuration not stated) | u | i | u | u | -2% | u
CC(C)n1c(SCC(=O)Nc2nc3c(s2)CCCC3)nc2c1c(=O)n(C)c(=O)n2C | u | i | u | 12µM* | u | 2.9µM*
COc1cccc(-c2ccc3c(N)c(C(=O)Nc4cc(C(F)(F)F)ccc4OC)sc3n2)c1 | x | i | i | -17% | x | -12%
COc1ccc(CN2CCCC(CO)(Cc3cccc(Cl)c3)C2)cc1OC (configuration not stated) | -17% | i | i | -29% | -29% | 21µM*
Cc1cc2c(c(-c3cnccn3)c1)OC(CNC(=O)c1cc(Cl)ccc1F)C2 (configuration not stated) | x | x | x | 14% | x | -14%
C/C(=N/NC(=O)c1cccs1)c1cccs1 | 8% | i | i | -11% | -1% | -8%
COc1ccccc1CNC(=O)CCCn1c(=O)c2ccccc2n(Cc2ccccc2C#N)c1=O | x | i | i | 26µM* | x | 4.6µM*
O=C(N/N=C/c1ccc([N+](=O)[O-])s1)c1cccc(Br)c1 | 21µM* | i | u | 9.2µM* | 12µM* | 10µM*
CCC(=O)NC(=S)NNC(=O)c1ccc([N+](=O)[O-])cc1 | -21% | i | i | u | -12% | 18µM*
Cc1nc(-c2ccc(F)cc2)c(CC(=O)N(C)CC(=O)Nc2ccccc2Cl)s1 | -12% | i | 3.7µM* | u | 0% | u
Cc1cccc(NS(=O)(=O)c2cccc(C(=O)N3CCCCCCC3)c2)c1 | 0% | i | i | 18µM* | -8% | 5.2µM*
CSc1cccc(Nc2cc(C(=O)NCCc3ccc(Cl)cc3)c3ccccc3n2)c1 | x | u | u | 4.6µM* | x | 7.3µM*
Cn1cc(-c2cc3n(n2)CCC(=O)N3CC(=O)NCc2ccc(Cl)cc2)c2ccccc21 | x | i | i | -28% | x | -29%
